Screens (PubChem)
Mcl1 Noxa PPI: Mcl-1/Noxa binding inhibitors, primary screen, biochemical, TR-FRET, 1536-well; inhibition, % at 21.7 µM; Induced myeloid leukemia cell differentiation protein Mcl-1 (Homo sapiens), Q07820; hit rate 1.5% among 220,000; TR-FRET Mcl-1/Noxa peptide binding, 2 h;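 active = compounds that cut the protein-peptide binding signal by more than 50% relative to plate controls in a single-dose test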;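 also: His-tagged Mcl-1 with rhodamine Noxa BH3 peptide and terbium anti-His antibody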
Bim-Mcl-1: inhibitors of Bim peptide binding to Mcl-1, primary screen, biochemical, bead-based flow cytometry, multiplex. Induced myeloid leukemia cell differentiation protein Mcl-1 (Homo sapiens), Q07820. inhibition, % at 10 µM. AID 1009, 2008. Bim peptide-Mcl-1 binding. hit rate 0.1% among 190,000; in the data active = inhibition above about 40%
p47phox inh: p47phox/p22phox peptide binding inhibitors, primary screen, biochemical, uHTS, NADPH oxidase regulatory subunit. Neutrophil cytosol factor 1 (Homo sapiens), P14598. fluorescence polarization, 2 h. inhibition, % at 24.7 µM. hit rate 0.53% among 220,000. AID 1274, 2008;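 active = inhibition above about 30%, limit read from the data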
Target sequence (P14598 whole entry, looked up): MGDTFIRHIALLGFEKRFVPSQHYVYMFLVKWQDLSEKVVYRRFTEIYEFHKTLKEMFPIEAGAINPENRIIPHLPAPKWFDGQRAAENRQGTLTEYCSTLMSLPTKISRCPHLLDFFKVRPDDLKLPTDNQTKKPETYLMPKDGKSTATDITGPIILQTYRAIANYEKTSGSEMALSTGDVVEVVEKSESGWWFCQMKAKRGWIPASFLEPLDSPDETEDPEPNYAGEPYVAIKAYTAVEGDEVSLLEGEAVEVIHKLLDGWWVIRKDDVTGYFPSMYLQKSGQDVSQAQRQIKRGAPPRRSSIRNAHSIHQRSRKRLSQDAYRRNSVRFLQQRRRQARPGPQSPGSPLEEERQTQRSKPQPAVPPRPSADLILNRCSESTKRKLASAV
14-3-3 Bad inh: inhibitors of 14-3-3 zeta/Bad binding, primary screen, biochemical, TR-FRET, bovine 14-3-3 zeta; TR-FRET 14-3-3zeta/Dy647-pBad peptide displacement, 1 h; hit rate 0.71% among 220,000; AID 781, 2007; inhibition, % at 21.7 µM; 14-3-3 protein zeta/delta (Bos taurus), P63103;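 active = inhibition above about 70%, limit read from the data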
Target sequence (P63103 whole entry, looked up): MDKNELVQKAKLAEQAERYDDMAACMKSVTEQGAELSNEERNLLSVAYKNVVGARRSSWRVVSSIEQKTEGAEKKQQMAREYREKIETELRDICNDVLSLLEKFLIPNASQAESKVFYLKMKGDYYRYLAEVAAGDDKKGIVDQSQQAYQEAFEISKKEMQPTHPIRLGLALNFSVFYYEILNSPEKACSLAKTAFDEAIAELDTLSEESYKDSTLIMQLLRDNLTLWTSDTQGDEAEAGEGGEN
Mcl1-Bid inh: Mcl-1/Bid binding inhibitors, primary screen, biochemical, TR-FRET, 1536-well | Induced myeloid leukemia cell differentiation protein Mcl-1 (Homo sapiens), Q07820 | TR-FRET Mcl-1/Bid-Dy647 peptide binding | inhibition, % at 21.7 µM | hit rate 0.97% among 220,000 | AID 1021, 2008;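 active = compounds that cut the binding signal by more than half at the single screening dose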;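 also: His-tagged Mcl-1 with europium anti-His antibody binding Bid BH3 peptide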
Hits are given with their value; i = inactive; nt = no result shown. Shown are actives, neighbours in structure and some others; about 3.1% of the full set was active somewhere.

SMILES	Mcl1 Noxa PPI	Bim-Mcl-1	p47phox inh	14-3-3 Bad inh	Mcl1-Bid inh
Cc1cccn2cc(COc3ccc(-c4ccccc4)cc3)nc12	i	i	i	79.2	i
O=C(O)c1ccc(N=Nc2c(O)[nH]c3cc(Cl)ccc23)cc1	61.9	nt	i	i	i
O=C1c2ccccc2C(=O)N1CC1=CCS(=O)(=O)C1	i	i	i	i	i
CCOc1ccc(-n2c(SCC(=O)Nc3ccccc3C)n[nH]c2=O)cc1	i	i	i	i	65.0
COCCn1c(SCc2nc3sc(C(=O)OC)c(C)c3c(=O)[nH]2)nc2ccccc21	i	i	i	i	i
CCCCC[C@H](O)/C=C/[C@@H]1[C@@H](C/C=C\CCCC(=O)OC)[C@@H](O)C[C@H]1O	i	i	i	91	98
c1ccc2c(c1)oc1c(NCC3CCCO3)ncnc12 (stereo not drawn)	i	i	i	i	i
O=c1oc2cc([N+](=O)[O-])ccc2nc1/C=C(\O)c1cccc(Br)c1	i	nt	i	i	i
CN(C)C(=O)COc1ccc(Oc2ccccc2)cc1	i	i	i	i	i
O=C(NCCCN1CCN(CCCNC(=O)c2ccc(F)cc2)CC1)c1ccc(F)cc1	i	i	i	i	i
CC(C)c1ccc(C2C3=C(COC3=O)Nc3cc4c(cc32)OCO4)cc1 (stereo not drawn)	i	i	i	i	i
CCS(=O)(=O)N1Cc2ccccc2CC1C(=O)Nc1nnc(SCc2ccc(F)cc2)s1 (stereo not drawn)	i	i	i	i	i
CC(=O)OCCNc1cc(N2CCN(C)CC2)c2noc3c2c1C(=O)c1ccccc1-3	i	i	61.5	i	i
COc1ccc(C2c3[nH]c4ccccc4c3CCN2Cc2cccn2-c2ncccn2)cc1C (stereo not drawn)	i	i	i	i	i
Cc1nnc(Sc2c(N)n(C)c(=O)[nH]c2=O)s1	i	i	i	i	100
CC(C)N1C(=O)/C(=C\c2nc3ccccc3c(=O)[nH]2)c2ccccc21	55.4	i	i	i	69.9
O=C(c1ccccc1)c1ccc(OCCCN2CCCC2)cc1	i	i	i	i	i
COc1ccc(C(=O)/C=C(\N)C(F)(F)F)c(O)c1	69	i	i	i	i
CCOc1ccccc1CN(CCc1ccc2c(c1)OCO2)Cc1ccccn1	i	nt	i	72.2	i
CCN(CC(=O)Nc1ccc2c(c1)OCCO2)S(=O)(=O)c1ccc(C)cc1	i	i	i	i	i
CO/N=C/c1ccc(Oc2ccc([N+](=O)[O-])cc2[N+](=O)[O-])c(OC)c1	i	i	i	i	i
CN(C)c1ccc(/C=C2\SC(=O)N(CCc3nnc(N)s3)C2=O)cc1	67	nt	i	i	i
O=C(CSc1ccc(-c2ccco2)nn1)c1ccccc1	59	i	i	i	i
Cn1c(=O)c2ncn(CC(=O)Nc3cccc(-c4nc5ccccc5s4)c3)c2n(C)c1=O	64	i	i	i	i
C/C(N)=C(/C#N)C(=O)CSc1nnc(Nc2c(C)cccc2C)s1	72.4	i	i	i	i
SMILES	Mcl1 Noxa PPI	Bim-Mcl-1	p47phox inh	14-3-3 Bad inh	Mcl1-Bid inh
COc1ccccc1NC(=O)CCN1CC(C)OC(C)C1 (stereo not drawn)	i	i	i	i	i
COC(=O)c1ccccc1NC1=C/C(=N\S(=O)(=O)c2cccs2)c2ccccc2C1=O	i	i	183	nt	i
Cc1ccc2c(COC(=O)CC3Sc4ccccc4NC3=O)cc(=O)oc2c1C (stereo not drawn)	i	i	i	i	i
CCN(CC(=O)Nc1cc(Cl)ccc1C)c1ncnc2sc(C)c(C)c12	i	i	i	i	i
COc1ccc(-c2c(C#N)c(N)nc3sc(C(=O)c4ccccc4)c(N)c23)cc1	i	i	i	i	i
Cc1ccc(-c2cc(-c3ccc(Cl)cc3)c(C#N)c(N)n2)o1	72	i	i	i	i
COc1ccc(NC(=O)CN2CCN(c3ccccc3F)CC2)cc1	i	i	i	i	i
CC1CCN(C(=S)c2cn(Cc3ccccc3F)c3ccccc23)CC1	i	i	i	i	i
CNCCCCOc1ccc(C(C)(C)C)cc1Cl	i	i	i	i	i
CCOC(=O)c1cccc(NC(=O)CCNS(=O)(=O)c2ccc3c(c2)CCN3C(=O)CC)c1	i	i	i	i	70
CC(C(=O)Nc1ccc2c(c1)OCO2)N(c1ccc(Cl)cc1)S(C)(=O)=O (stereo not drawn)	i	i	i	i	i
Cn1c2ccccc2c2cnn(CC(=O)Nc3ccc(F)cc3F)c(=O)c21	i	nt	i	i	i
CC(=O)Nc1ccc(S(=O)(=O)NC2(C(F)(F)F)C(=O)Nc3c2c(=O)n(C)c(=O)n3C)cc1 (stereo not drawn)	52	i	i	i	i
CCOCC(=O)Nc1ccc([N+](=O)[O-])cc1Cl	i	i	i	i	i
CC1=CC(C)(C)Nc2ccccc21	67	i	i	i	i
COc1cccc2c(=S)c(CCC(C)=O)c(C)[nH]c12	99.8	i	i	i	i
CN1C(=O)C2(C(C#N)=C(N)Oc3n[nH]c(-c4ccc(Cl)cc4)c32)c2ccccc21 (stereo not drawn)	i	i	i	i	i
C#CCOCCOCCOCCNc1nc(N2CCN(C(=O)[C@H]([C@@H](C)CC)n3cc([C@@H](N)CO)nn3)CC2)nc(N2CCN(C(=O)[C@H](Cc3ccc(O)cc3)n3cc([C@@H](N)CC(C)C)nn3)CC2)n1	i	i	i	i	63.4
O=C(CCn1nnc2ccccc21)N1CCC(O)(c2cccc(F)c2)CC1	i	i	i	i	i
COc1cc(/C=N/O)ccc1Oc1ccc([N+](=O)[O-])cc1[N+](=O)[O-]	i	i	i	i	i
CCc1nc(CN2CCCC(C(=O)c3ccc4c5c(cccc35)CC4)C2)c(C)[nH]1 (stereo not drawn)	i	i	i	i	i
O=C(Nc1ccc(S(=O)(=O)NC2CCCC2)cc1)c1cnccn1	i	i	i	i	i
Cc1cnc(C)c(N2CCC(C(=O)NCc3cccs3)CC2)n1	i	i	i	i	i
CN(Cc1ccon1)Cc1cn(Cc2ccccc2)nc1-c1ccc2c(c1)OCO2	i	i	i	i	i
O=C(Cc1c(Cl)cccc1Cl)OCC(=O)N1CCc2ccccc2C1	i	i	i	i	78.3
SMILES	Mcl1 Noxa PPI	Bim-Mcl-1	p47phox inh	14-3-3 Bad inh	Mcl1-Bid inh
S=C(NCc1ccc(Cl)cc1)NC1CCN(Cc2ccccc2)CC1	i	i	i	i	74
CCN(CC)Cc1cc(C(=O)O)c(-c2ccccc2)o1	i	nt	i	i	i
COc1cc(OC)c(OC)cc1CN1CCc2ccccc2C1	i	i	i	i	55.1
O=C(CC1Sc2ccccc2NC1=O)OCc1cc(=O)oc2cc(O)ccc12 (stereo not drawn)	95.0	i	i	i	i
O=C(CCc1ccc(Oc2cc([N+](=O)[O-])cc([N+](=O)[O-])c2)cc1)N1CCCCC1	i	i	i	i	i
Cn1c(=O)oc2cc(S(=O)(=O)N3CCOCC3)ccc21	i	i	i	i	i
COC(=O)[C@H](Cc1ccccc1)NC(=O)NCc1cccs1	i	i	i	i	i
CSc1ccc(/C=N/NC(=O)CN2CCN(Cc3ccccc3Cl)CC2)cc1	i	i	i	i	i
Cc1nn(Cc2ccccc2)c(C)c1C(=O)Nc1ccc(N2CCOCC2)cc1	i	i	i	i	i
